Measured values from PubChem BioAssay (NCATS).
Several values for one entry are separate records, joined by “and”; a condition that tells them apart may be missing. Identical values can stand only once. Results filed as inconclusive are left out. A call without a number means that no potency is given here. More than one record can exist for a structure, and the calls need not agree. Activity calls are given as the source filed them. Unless noted, calls come from the whole dose curve; as a rule, active = well fitted curve in the direction sought with a large enough effect; inconclusive = small, poorly fitted or top-dose-only effect, or another doubt; inactive = no such curve, though single readings can be large; an effect the other way counts as inactive or inconclusive.

Key:
[1] = biological target: Cytochrome P450 2C9 (Homo sapiens) (UniProt P11712); test: Cytochrome P450 family 2 subfamily C member 9 (CYP2C9) small molecule antagonists: luciferase biochemical (cell-free) qHTS assay (AID 1645842; active = well fitted curve in the direction sought with a large enough effect in the repeat runs; an effect the other way counts as inactive or inconclusive; note: nearly all actives have a fitted effect of over 55% in size; note: potency is the fitted concentration of half-maximal effect)
How it was run: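 Luminescence, after 20 min with luciferin detection reagent, reflected CYP2C9 turnover during a 1 h NADPH-driven reaction at 37C. Enzyme-substrate mix contained 0.4% bovine serum albumin and was preincubated with compound 10 min at room temperature.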

Papain (Carica papaya) = Papain (Carica papaya) (UniProt P00784); test: Primary qHTS assay for inhibitors of the protease papain (AID 1645873);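 note: papain turnover of Z-FR-AMC read as the AMC fluorescence gain over 10 min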; note: potency is the fitted concentration of half-maximal effect
[2] = Primary qHTS for inhibitors of nuclear receptor binding SET domain protein 2 (NSD2) in an isogenic RCH-ACV NSD2 p.E1099K mutant (9B) (AID 1645876); note: nearly all actives have a fitted effect of over 70% in size; note: potency is the fitted concentration of half-maximal effect
[3] = Primary qHTS for inhibitors of nuclear receptor binding SET domain protein 2 (NSD2) in an RCH-ACV wild type WT cells (2C) (AID 1645877); note: nearly all actives have a fitted effect of over 70% in size; note: potency is the fitted concentration of half-maximal effect
[4] = biological target: N-terminal Xaa-Pro-Lys N-methyltransferase 1 (Homo sapiens) (UniProt Q9BV86); test: Confirmatory qHTS for Inhibitors of N-terminal methyltransferase 1 (NTMT1): MTaseGlo Assay (AID 1645874);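 note: luminescence from SAH made as NTMT1 methylates SPKRIA peptide using SAM; series mostly up to about 100 µM; nearly all actives have a fitted effect of over 65% in size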
How it was run: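 NTMT1 (125 nM) preincubated 15 min with compound and 100 uM SAM, then 1 uM SPKRIA peptide added for 30 min at room temperature. SAH detected by MTase-Glo luminescence; normalized to no-enzyme and DMSO controls, fitted to 4-parameter Hill.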

Sequence of Papain (Carica papaya) (P00784 whole entry, looked up, the tested form may be a part): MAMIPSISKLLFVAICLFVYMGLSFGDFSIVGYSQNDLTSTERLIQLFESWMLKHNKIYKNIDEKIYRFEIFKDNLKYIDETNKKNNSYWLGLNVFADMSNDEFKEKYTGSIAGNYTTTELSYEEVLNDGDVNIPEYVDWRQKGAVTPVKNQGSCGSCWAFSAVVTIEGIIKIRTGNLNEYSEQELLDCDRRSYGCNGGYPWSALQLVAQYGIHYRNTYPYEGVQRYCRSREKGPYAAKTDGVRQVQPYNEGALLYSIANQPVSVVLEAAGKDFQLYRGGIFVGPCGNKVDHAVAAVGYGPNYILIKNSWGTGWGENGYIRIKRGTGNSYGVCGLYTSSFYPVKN
Sequence of Cytochrome P450 2C9 (Homo sapiens) (P11712 whole entry, looked up): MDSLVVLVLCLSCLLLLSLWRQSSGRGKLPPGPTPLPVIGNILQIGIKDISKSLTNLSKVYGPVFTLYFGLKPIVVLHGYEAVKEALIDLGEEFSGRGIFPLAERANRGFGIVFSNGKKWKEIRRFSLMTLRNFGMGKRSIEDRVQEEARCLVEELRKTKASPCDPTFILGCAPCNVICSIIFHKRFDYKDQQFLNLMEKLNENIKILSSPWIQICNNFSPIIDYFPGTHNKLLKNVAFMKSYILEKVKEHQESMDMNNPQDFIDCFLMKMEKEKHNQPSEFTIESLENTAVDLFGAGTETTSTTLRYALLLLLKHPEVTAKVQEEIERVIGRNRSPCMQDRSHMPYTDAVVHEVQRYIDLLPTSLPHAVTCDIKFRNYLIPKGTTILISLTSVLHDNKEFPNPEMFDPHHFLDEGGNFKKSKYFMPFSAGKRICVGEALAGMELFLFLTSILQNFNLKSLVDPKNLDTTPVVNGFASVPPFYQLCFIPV
Sequence of N-terminal Xaa-Pro-Lys N-methyltransferase 1 (Homo sapiens) (Q9BV86 whole entry, looked up): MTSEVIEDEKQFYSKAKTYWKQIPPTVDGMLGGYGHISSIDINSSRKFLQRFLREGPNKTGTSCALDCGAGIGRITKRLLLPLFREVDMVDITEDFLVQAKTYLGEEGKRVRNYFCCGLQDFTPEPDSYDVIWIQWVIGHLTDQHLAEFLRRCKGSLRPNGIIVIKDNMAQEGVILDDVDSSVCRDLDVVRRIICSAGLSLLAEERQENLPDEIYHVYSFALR

Compound	Potency [1]	Potency (Papain (Carica papaya))	Potency [2]	Potency [3]	outcome [4]
Cc1ccc(-c2cc(C(F)(F)F)nn2-c2ccc(S(N)(=O)=O)cc2)cc1	12.3 µM (active)	inactive			
Cc1cc(C(C)(C)C)c(O)c(C)c1CC1=NCCN1	inactive	inactive	inactive	inactive	
C[C@H]1c2cccc(O)c2C(O)=C2C(=O)[C@]3(O)C(O)=C(C(N)=O)C(=O)[C@@H](N(C)C)[C@@H]3[C@@H](O)[C@@H]21	inactive	22.4 µM (active)	23.5 µM (active)	9.34 µM (active)	
CCOC(=O)c1ncn2c1CN(C)C(=O)c1cc(F)ccc1-2	inactive and 13.5 µM (active)	inactive	inactive	inactive	
COc1ccc2[nH]cc(CCNC(C)=O)c2c1	inactive	inactive	inactive	inactive	
COc1ccc2c(c1)c(CC(=O)O)c(C)n2C(=O)c1ccc(Cl)cc1	11 µM (active)	inactive	inactive	inactive	
COc1cc2nc(N3CCN(C(=O)C4COc5ccccc5O4)CC3)nc(N)c2cc1OC (stereo not drawn)	inactive	25.1 µM (active)			
CC(CCc1ccc(O)cc1)NCCc1ccc(O)c(O)c1 (stereo not drawn)	inactive	inactive			
CC1(CN2CCC(n3c(=O)[nH]c4ccccc43)CC2)OCc2ccccc2-n2cccc21 (stereo not drawn)	9.77 µM (active)				
O=C(Nc1ccc([N+](=O)[O-])cc1Cl)c1cc(Cl)ccc1O	4.77 µM (active)	inactive	11.8 µM (active)	11.8 µM (active)	
CC[N+](CC)(CC)CCOc1cccc(OCC[N+](CC)(CC)CC)c1OCC[N+](CC)(CC)CC	inactive	inactive	inactive	inactive	
CCC1(C)CC(=O)NC1=O (stereo not drawn)	inactive	inactive	inactive	inactive	inactive
Cc1cn([C@H]2C=C[C@@H](CO)O2)c(=O)[nH]c1=O	inactive	inactive	inactive	inactive	
CC(C(=O)O)c1cccc(C(=O)c2ccccc2)c1 (stereo not drawn)	19.5 µM (active)	inactive			
CN1CCN2c3ccccc3Cc3ccccc3C2C1 (stereo not drawn)	inactive	inactive			
CC#C[C@]1(O)CC[C@H]2[C@@H]3CCC4=CC(=O)CCC4=C3[C@@H](c3ccc(N(C)C)cc3)C[C@@]21C	1.74 µM (active)	inactive	23.5 µM (active)		
CN1CCC(=C2c3ccccc3CC(=O)c3sccc32)CC1	inactive	inactive	inactive		

Compound	Potency [1]	Potency (Papain (Carica papaya))	Potency [2]	Potency [3]	outcome [4]
N[C@@H](Cc1c[nH]c2ccc(O)cc12)C(=O)O	15.5 µM (active)	inactive	inactive	inactive	
CCC1(c2ccccc2)C(=O)NCNC1=O	inactive	inactive	inactive	inactive	
O=c1[nH]cc(F)c(=O)[nH]1	inactive	inactive	13.2 µM (active)	23.7 µM (active) and 14.8 µM (active)	
Clc1ccc(C(c2ccccc2Cl)C(Cl)Cl)cc1 (stereo not drawn)	12.3 µM (active)	inactive	inactive	inactive	
CCN1CCCC1CNC(=O)c1cc(S(=O)(=O)CC)c(N)cc1OC (stereo not drawn)	inactive	inactive	inactive	inactive	
Cc1cc(C(C)(C)C)cc(C)c1CC1=NCCN1	inactive	inactive	inactive and 20.9 µM (active)	inactive and 18.6 µM (active)	
CN(C)CCC=C1c2ccccc2C=Cc2ccccc21	inactive	inactive	20.9 µM (active)	23.5 µM (active)	inactive
O=C(CCCN1CCC(O)(c2ccc(Cl)cc2)CC1)c1ccc(F)cc1	inactive	inactive			
CN1C(C(=O)Nc2ccccn2)=C(O)c2ccccc2S1(=O)=O	15.5 µM (active) and 10.7 µM (active)	inactive	inactive	inactive	
CC(=O)OCC(CCn1cnc2cnc(N)nc21)COC(C)=O	inactive	inactive	inactive	inactive	
Clc1ccc2nsnc2c1NC1=NCCN1	inactive	inactive	inactive	inactive	
CC(C)Cc1ccc(C(C)C(=O)O)cc1 (stereo not drawn)	inactive	inactive	inactive	inactive	
COc1cc2nc(N(C)CCCNC(=O)C3CCCO3)nc(N)c2cc1OC (stereo not drawn)	inactive	22.4 µM (active)	inactive	inactive	
Nc1ccn([C@H]2CC[C@@H](CO)O2)c(=O)n1	inactive	inactive			
CC(C)NCC(O)c1ccc(O)c(O)c1 (stereo not drawn)	inactive	inactive	inactive		
CC1(C)O[C@H]2CC(=O)OC[C@]23[C@H]2CC[C@@]4(C)[C@H](c5ccoc5)OC(=O)[C@H]5O[C@]54[C@]2(C)C(=O)C[C@@H]13	inactive		inactive	inactive	
